{"source": "PubChem BioAssay AID624300", "about": "(Southern Research Specialized Biocontainment Screening …, 2012)", "note": "About 360 (15%) of roughly 2,400 compounds were called active. Not all results are given here. Measured potencies and affinities stand elsewhere. Unmarked numbers belong to inactive results.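 Rule for the calls: active = viability falls under 70% at one or more tested concentrations, taken as toxicity; inactive = viability stays over 70% at every dose.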"}
{"assay": "HeLa cell cytotoxicity, dose response, cytotoxicity control for MgcRacGAP inhibitor project (AID 624300);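 note: 100% = median of untreated control wells on the same plate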", "settings": "CellTiter-Glo luminescence, 24 h; series mostly up to 100 µM; viability: at the top concentration", "units": {"viability": "%"}}
{"molecule": "O=C(c1cc(C2CC2)nn1-c1ccccc1)N1CCN(c2ccc(O)cc2)CC1", "viability": 106}
{"molecule": "O=C(c1ccccc1)c1ccc(C(=O)N2CCN(c3ccc(O)cc3)CC2)cc1", "viability": 91.1}
{"molecule": "O=C(CN1CCCCCC1)Nc1nc2ccccc2s1", "viability": 92.9}
{"molecule": "Cc1ccc(NC(=O)CN2CCC(Cc3ccccc3)CC2)cc1S(=O)(=O)N(C)C", "viability": 82.5}
{"molecule": "CN(C)/N=C/c1ccc(N2CCOCC2)cc1", "viability": 99.3}
{"molecule": "Cn1c(N2CCOCC2)c(/C=N/O)c2ccccc21", "viability": 95.4}
{"molecule": "COc1ccc(NC(=S)NNS(=O)(=O)c2ccc3ccccc3c2)c(OC)c1", "viability": 103}
{"molecule": "O=C(NC(=S)N1CCN(c2ccc(O)cc2)CC1)c1ccco1", "viability": 98.4}
{"molecule": "COc1cccc(N2CC(C(=O)Oc3ccc4ccccc4c3)CC2=O)c1", "note": "(stereo not drawn)", "viability": 102}
{"molecule": "COc1ccc(Cn2nnnc2C(c2cccnc2)N2CCN(c3ccc(O)cc3)CC2)cc1", "note": "(stereo not drawn)", "viability": 94.8}
{"molecule": "CC1(C)CC(=O)C(C=Nc2ccc(O)cc2)=C(O)C1", "viability": 102}
{"molecule": "CC1(C)CC(=O)C=C(Nc2ccc(O)cc2)C1", "viability": 100}
{"molecule": "Cc1ccc(/C=N/Nc2ccc(Cl)c(C(=O)O)c2)s1", "viability": 97.3}
{"molecule": "CCN(CC(=O)Nc1ccc(S(=O)(=O)N2CCCC2)cc1)CC(=O)Nc1cccc(OC)c1", "viability": 98.4}
{"molecule": "O=[N+]([O-])c1ccc(Oc2cccc3cccnc23)c([N+](=O)[O-])c1", "viability": 100}
{"molecule": "Nc1cc(SCc2ccc([N+](=O)[O-])cc2)ncn1", "viability": 98.7}
{"molecule": "Cc1ccc(S(=O)(=O)Oc2ccc(/C=C3/C(=N)N4C(=NC3=O)SN=C4S(C)(=O)=O)cc2)cc1", "viability": 106}
{"molecule": "COc1cc2nc(=S)n(CCCN3CCOCC3)c(N)c2cc1OC", "viability": 98.3}
{"molecule": "COc1cccc(CNc2ccc3c(c2)ncn3C)c1OC", "viability": 96.4}
{"molecule": "COc1cccc(CNc2ccc(N3CCCCC3)cc2)c1OC", "viability": 91.9}
{"molecule": "CC(Oc1ccc(Cl)cc1Cl)C(=O)Nc1ccc(O)cc1", "note": "(stereo not drawn)", "viability": 113}
{"molecule": "Oc1ccc(NCc2ccccc2OCc2ccccc2F)cc1", "viability": 108}
{"molecule": "O=C(c1c(Cl)cccc1Cl)N1CCN(c2cccc3[nH]ccc23)CC1", "viability": 85.3}
{"molecule": "COc1ccc(N2CCC(CNC(=S)Nc3cccc(C)c3)C2)cc1", "note": "(stereo not drawn)", "viability": 81.7}
{"molecule": "Cc1nc2ccccc2n2c(O)c(CC(=O)O)cc12", "viability": 101}
{"molecule": "Clc1cc(Cl)c(OCCCCn2cncn2)c(Cl)c1", "viability": 93.2}
{"molecule": "COc1cc(/C=N\\N=C2/SC(CC(=O)O)C(=O)N2c2ccc(O)cc2)ccc1O", "note": "(stereo not drawn)", "viability": 108}
{"molecule": "CCN(CC)c1ccc(S(=O)(=O)N2CCOCC2)cc1NC(=O)COC(=O)/C=C/c1ccc(O)c(OC)c1", "viability": 91}
{"molecule": "CCN(CC)S(=O)(=O)c1ccc(C)c(NC(=O)CN2CCN(Cc3ccccc3)CC2)c1", "viability": 95.8}
{"molecule": "CCn1cnc2cc(NCc3ccc(OC)cc3)ccc21", "viability": 98.5}
{"molecule": "COc1ccc2c(c1)-c1nc(/N=C/c3ccccc3O)sc1CC2", "viability": 111}
{"molecule": "Cn1cccc1/C=N/N1CCN(c2ccccc2)CC1", "viability": 104}
{"molecule": "COc1cc(/C=N/Nc2cccc3cccnc23)cc(OC)c1O", "viability": 95.5}
{"molecule": "Cc1cc(=O)[nH]c(N/N=C/c2ccc(O)c(O)c2)n1", "viability": 101}
{"molecule": "COc1cc(/C=N/NC(=O)c2nc(C)cc(C)n2)ccc1O", "viability": 105}
{"molecule": "Cc1cc(C)n(CCC(=O)N/N=C/c2ccc(O)cc2)n1", "viability": 96.2}
{"molecule": "COc1cc(/C=C/C(=O)OCC(=O)N2CCCc3ccccc32)ccc1O", "viability": 97.4}
{"molecule": "COc1cc(/C=C/C(=O)OCC(=O)NC(=O)NC(C)(C)C)ccc1O", "viability": 88.8}
{"molecule": "COc1cc(/C=C/C(=O)OCC(=O)NC2CCS(=O)(=O)C2)ccc1O", "note": "(stereo not drawn)", "viability": 109}
{"molecule": "COc1ccc(N2CCN(C(c3cccs3)C(C)NC(=O)c3ccco3)CC2)cc1", "note": "(stereo not drawn)", "viability": 94.4}
{"molecule": "O=C1NN(c2ccccc2)C(=O)C1=Cc1ccccc1O", "viability": 104}
{"molecule": "O=C1NN(c2ccc(Br)cc2)C(=O)/C1=C\\c1ccc(O)cc1O", "viability": 87.2}
{"molecule": "C(=N\\N1CCOCC1)/c1nc(-c2ccccc2)n2ccccc12", "viability": 101}
{"molecule": "COc1cc(OC)cc(C(=O)N2CCN(Cc3ccccc3Br)CC2)c1", "viability": 86.6}
{"molecule": "COc1cc(/C=N/NC(=O)CCN2CCCCC2)ccc1O", "viability": 101}
{"molecule": "COc1ccc2c(c1)-c1nc(/N=C/c3cccc(OC)c3O)sc1CC2", "viability": 112}
{"molecule": "COc1ccc2c(/C=N/Nc3ccc(C(=O)O)cc3)c[nH]c2c1", "viability": 102}
{"molecule": "COc1cc(/C=N/Nc2ccccn2)cc(OC)c1O", "viability": 91.8}
{"molecule": "COc1ccc2nc(C)cc(SCC(=O)N/N=C/c3ccc(O)c(O)c3)c2c1", "viability": 97.9}
{"molecule": "CN1CCCCCC1=Nc1ccccc1C#N", "viability": 92.2}
{"molecule": "CCn1c(C)nc2cc(C(=O)N/N=C/c3cccc(O)c3O)ccc21", "viability": 108}
{"molecule": "O=c1/c(=C/c2ccc(O)cc2)sc2n1CCCN=2", "viability": 102}
{"molecule": "Cc1c(N=Nc2ccc(O)cc2)c(=O)n(-c2ccccc2)n1C", "viability": 103}
{"molecule": "NC(=S)NNc1ccnc2cc(Cl)ccc12", "viability": 88}
{"molecule": "Oc1ccc(Nc2ccnc3cc(Cl)ccc23)cc1", "viability": 95.1}
{"molecule": "Cc1ccc(NCc2ccco2)cc1C", "viability": 105}
{"molecule": "COc1cc(/C=N/NC(=O)CCC(=O)Nc2ccc(F)cc2)ccc1O", "viability": 103}
{"molecule": "CN(C)c1ccc(N/C=C/C(=O)C(C)(C)C)cc1", "viability": 96.1}
